Hit rate of the full screen: of about 5,500 compounds, about 2,000 (36%) were called active. About 18% were inconclusive and are not listed. Cut-off read from the data, not from the text of the source: active = normalized growth mostly below about 0.91 (no sharp cut-off); inconclusive = no clear call, values can overlap the other calls; inactive = mostly above about 0.92. The list shows a part of the results.
Experiment: chemical genetic growth profiling, strain panel (AID 1159580);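 note: tested at 20 µM; growth read once vehicle control cultures reached saturation at 30 °C; 1 = growth at the plate median or of vehicle wells; lower values mean less growth of the strain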
Details: growth OD

Measured: normalized growth

C[C@]12CCC3c4ccc(OS(=O)(=O)O)cc4CCC3C1CC[C@H]2O (stereo not given in full)
inactive: S. cerevisiae deletion strains, locus YJR043C, strain POL32, active compounds read low 1 | S. cerevisiae deletion strains, locus YJR066W, strain TOR1, active compounds read low 0.983 | S. cerevisiae deletion strains, locus YKL009W, strain mrt4, active compounds read low 0.99 | S. cerevisiae deletion strains, locus YKL068W, active compounds read low 0.995 | S. cerevisiae deletion strains, locus YKL085W, strain MDH1 (second series), active compounds read low 0.987 | S. cerevisiae deletion strains, locus YKL085W, strain MDH1, active compounds read low 0.987 | S. cerevisiae deletion strains, locus YKL160W, strain elf1, active compounds read low 0.923 | S. cerevisiae deletion strains, locus YKL190W, strain CNB1, active compounds read low 1 | S. cerevisiae deletion strains, locus YKR001C, strain vps1, active compounds read low 0.994 | S. cerevisiae deletion strains, locus YKR026C, strain gcn3, active compounds read low 0.988 | S. cerevisiae deletion strains, locus YKR091W, strain srl3, active compounds read low 0.97 | S. cerevisiae deletion strains, locus YLL001W, strain dnm1, active compounds read low 0.994 | S. cerevisiae deletion strains, locus YLL026W, active compounds read low 0.967 | S. cerevisiae deletion strains, locus YLL041C, strain sdh2, active compounds read low 0.978 | S. cerevisiae deletion strains, locus YLR027C, strain aat2, active compounds read low 0.997 | S. cerevisiae deletion strains, locus YLR039C, strain RIC1, active compounds read low 0.977 | S. cerevisiae deletion strains, locus YLR058C, strain SHM2, active compounds read low 0.99 | S. cerevisiae deletion strains, locus YLR102C, strain apc9, active compounds read low 0.99 | S. cerevisiae deletion strains, locus YLR113W, strain HOG1, active compounds read low 0.963 | S. cerevisiae deletion strains, locus YLR221C, strain rsa3, active compounds read low 1.02 | S. cerevisiae deletion strains, locus YLR258W, strain gsy2, active compounds read low 0.965 | S. cerevisiae deletion strains, locus YLR262C, strain YPT6 (second series), active compounds read low 0.977 | S. cerevisiae deletion strains, locus YLR262C, strain YPT6, active compounds read low 0.945 | S. cerevisiae deletion strains, locus YLR268W, strain sec22, active compounds read low 0.973 | S. cerevisiae deletion strains, locus YLR320W, strain mms22, active compounds read low 1.02 | S. cerevisiae deletion strains, locus YLR330W, strain CHS5, active compounds read low 0.987 | S. cerevisiae deletion strains, locus YLR342W, strain FKS1 (second series), active compounds read low 0.988 | S. cerevisiae deletion strains, locus YLR342W, strain FKS1, active compounds read low 0.987 | S. cerevisiae deletion strains, locus YLR357W, strain rsc2, active compounds read low 0.955 | S. cerevisiae deletion strains, locus YLR370C, strain arc18, active compounds read low 0.976 | S. cerevisiae deletion strains, locus YLR371W, strain rom2, active compounds read low 0.986 | S. cerevisiae deletion strains, locus YLR384C, strain iki3, active compounds read low 0.959 | S. cerevisiae deletion strains, locus YLR418C, strain cdc73, active compounds read low 0.973 | S. cerevisiae deletion strains, locus YML016C, strain PPZ1, active compounds read low 0.993 | S. cerevisiae deletion strains, locus YML032C, strain rad52, active compounds read low 0.989 | S. cerevisiae deletion strains, locus YML120C, strain ndi1, active compounds read low 0.995 | S. cerevisiae deletion strains, locus YML124C, strain tub3, active compounds read low 0.988 | S. cerevisiae deletion strains, locus YMR058W, strain fet3, active compounds read low 0.979 | S. cerevisiae deletion strains, locus YMR078C, strain ctf18, active compounds read low 0.982 | S. cerevisiae deletion strains, locus YMR125W, strain sto1, active compounds read low 0.994 | S. cerevisiae deletion strains, locus YMR129W, active compounds read low 0.961 | S. cerevisiae deletion strains, locus YMR205C, strain PFK2, active compounds read low 1.01 | S. cerevisiae deletion strains, locus YMR223W, strain ubp8, active compounds read low 0.985 | S. cerevisiae deletion strains, locus YMR231W, strain pep5, active compounds read low 0.991 | S. cerevisiae deletion strains, locus YMR263W, strain SAP30, active compounds read low 1 | S. cerevisiae deletion strains, locus YMR307W, strain GAS1, active compounds read low 0.928 | S. cerevisiae deletion strains, locus YNL067W, strain RPL9B, active compounds read low 1.02 | S. cerevisiae deletion strains, locus YNL071W, strain lat1, active compounds read low 0.988 | S. cerevisiae deletion strains, locus YNL128W, strain TEP1, active compounds read low 0.982 | S. cerevisiae deletion strains, locus YNL153C, strain GIM3, active compounds read low 1.03 | S. cerevisiae deletion strains, locus YNL183C, strain NPR1, active compounds read low 0.913 | S. cerevisiae deletion strains, locus YNL209W, strain ssb2, active compounds read low 0.979 | S. cerevisiae deletion strains, locus YNL233W, strain BNI4, active compounds read low 0.998 | S. cerevisiae deletion strains, locus YNL248C, strain rpa49, active compounds read low 0.914 | S. cerevisiae deletion strains, locus YNL250W, strain rad50, active compounds read low 0.995 | S. cerevisiae deletion strains, locus YNL271C, strain bni1, active compounds read low 0.989 | S. cerevisiae deletion strains, locus YNL298W, strain CLA4, active compounds read low 0.984 | S. cerevisiae deletion strains, locus YNL307C, strain MCK1, active compounds read low 0.98 | S. cerevisiae deletion strains, locus YNL322C, strain KRE1 (second series), active compounds read low 0.952 | S. cerevisiae deletion strains, locus YNR049C, strain mso1, active compounds read low 0.953 | S. cerevisiae deletion strains, locus YNR052C, strain pop2, active compounds read low 0.982 | S. cerevisiae deletion strains, locus YOL006C, strain TOP1, active compounds read low 1.05 | S. cerevisiae deletion strains, locus YOL012C, strain htz1 1.45 | S. cerevisiae deletion strains, locus YOL147C, strain pex11, active compounds read low 0.984 | S. cerevisiae deletion strains, locus YOR001W, strain rrp6, active compounds read low 1.01 | S. cerevisiae deletion strains, locus YOR061W, strain CKA2, active compounds read low 0.986 | S. cerevisiae deletion strains, locus YOR069W, strain VPS5, active compounds read low 0.988 | S. cerevisiae deletion strains, locus YOR070C, strain gyp1, active compounds read low 0.991 | S. cerevisiae deletion strains, locus YOR080W, strain dia2, active compounds read low 0.96 | S. cerevisiae deletion strains, locus YOR083W, strain WHI5, active compounds read low 0.901 | S. cerevisiae deletion strains, locus YOR106W, strain vam3, active compounds read low 0.95 | S. cerevisiae deletion strains, locus YOR136W, strain idh2, active compounds read low 0.988 | S. cerevisiae deletion strains, locus YOR144C, strain elg1, active compounds read low 0.987 | S. cerevisiae deletion strains, locus YOR184W, strain ser1, active compounds read low 0.995 | S. cerevisiae deletion strains, locus YOR231W, strain MKK1, active compounds read low 0.965 | S. cerevisiae deletion strains, locus YOR265W, strain rbl2, active compounds read low 0.978 | S. cerevisiae deletion strains, locus YOR270C, strain vph1, active compounds read low 0.97 | S. cerevisiae deletion strains, locus YOR290C, strain snf2, active compounds read low 0.951 | S. cerevisiae deletion strains, locus YOR316C, strain cot1, active compounds read low 0.989 | S. cerevisiae deletion strains, locus YPL051W, strain arl3, active compounds read low 0.973 | S. cerevisiae deletion strains, locus YPL078C, strain atp4, active compounds read low 0.97 | S. cerevisiae deletion strains, locus YPL106C, strain sse1, active compounds read low 0.955 | S. cerevisiae deletion strains, locus YPL240C, strain hsp82, active compounds read low 0.984 | S. cerevisiae deletion strains, locus YPL256C, strain CLN2, active compounds read low 0.981 | S. cerevisiae deletion strains, locus YPR119W, strain clb2, active compounds read low 0.988 | S. cerevisiae deletion strains, locus YPR141C, strain kar3, active compounds read low 0.984 | S. cerevisiae deletion strains, locus YPR163C, strain tif3, active compounds read low 0.984 | S. cerevisiae deletion strains, locus YPR167C, strain met16, active compounds read low 0.988 | S. cerevisiae deletion strains, strain wtn01, active compounds read low 0.975 | S. cerevisiae strains, strain wild type, active compounds read low 0.999

Source: PubChem BioAssay AID1159580 (chemical genetic matrix, 2015)
